According to the supplement of paper PMC4466140:

Target: SpBzz1-D2
Test: SPOT peptide array binding signal intensity (averaged, normalized) (arbitrary units (background-subtracted, floor 0; scale differs between SH3 domains)); higher = stronger binding of the SH3 domain to the peptide
Method in brief: (§1)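 Cellulose membranes carried synthetic 15-mer peptides with cysteines swapped for serines. These were incubated overnight at 4°C with 10 μg/ml of GST-fused SH3 domains from four yeast species in TBS-based blocking buffer. Binding signal, detected with anti-GST antibody and quantified in Genespotter, is the normalized, background-subtracted spot intensity averaged over replicates, in arbitrary units specific to each domain.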

Row | Binder | SPOT peptide array binding signal intensity
1 | YVRRRPRVRLEPLLS | 4.62
2 | FSRRQSMDIPSKNRN | 16.8

Target: SpCyk3
Test: as above
Method in brief: as §1

Row | Binder | SPOT peptide array binding signal intensity
3 | YVRRRPRVRLEPLLS | 2
4 | FSRRQSMDIPSKNRN | 4

Target: SpHof1
Test: as above
Method in brief: as §1

Row | Binder | SPOT peptide array binding signal intensity
5 | YVRRRPRVRLEPLLS | 97.6
6 | FSRRQSMDIPSKNRN | 43.8

Target: SpHof1-2
Test: as above
Method in brief: as §1

Row | Binder | SPOT peptide array binding signal intensity
7 | YVRRRPRVRLEPLLS | 29.5
8 | FSRRQSMDIPSKNRN | 98

Target: SpHof1-3
Test: as above
Method in brief: as §1

Row | Binder | SPOT peptide array binding signal intensity
9 | YVRRRPRVRLEPLLS | 256
10 | FSRRQSMDIPSKNRN | 193

Target: SpHse1
Test: as above
Method in brief: as §1

Row | Binder | SPOT peptide array binding signal intensity
11 | YVRRRPRVRLEPLLS | 834
12 | FSRRQSMDIPSKNRN | 784

Target: SpLsb1
Test: as above
Method in brief: as §1

Row | Binder | SPOT peptide array binding signal intensity
13 | YVRRRPRVRLEPLLS | 7.88
14 | FSRRQSMDIPSKNRN | 15

Target: SpLsb4
Test: as above
Method in brief: as §1

Row | Binder | SPOT peptide array binding signal intensity
15 | YVRRRPRVRLEPLLS | 254
16 | FSRRQSMDIPSKNRN | 290

Target: SpMyo1
Test: as above
Method in brief: as §1

Row | Binder | SPOT peptide array binding signal intensity
17 | YVRRRPRVRLEPLLS | 5.25
18 | FSRRQSMDIPSKNRN | 32.5

Target: SpNbp2
Test: as above
Method in brief: as §1

Row | Binder | SPOT peptide array binding signal intensity
19 | YVRRRPRVRLEPLLS | 673
20 | FSRRQSMDIPSKNRN | 400

Target: SpPex13
Test: as above
Method in brief: as §1

Row | Binder | SPOT peptide array binding signal intensity
21 | YVRRRPRVRLEPLLS | 61.8
22 | FSRRQSMDIPSKNRN | 157

Target: SpRvs167
Test: as above
Method in brief: as §1

Row | Binder | SPOT peptide array binding signal intensity
23 | YVRRRPRVRLEPLLS | 23
24 | FSRRQSMDIPSKNRN | 34.5

Target: SpSla1-D1-D2
Test: as above
Method in brief: as §1

Row | Binder | SPOT peptide array binding signal intensity
25 | YVRRRPRVRLEPLLS | 9
26 | FSRRQSMDIPSKNRN | 30.5

Target: SpSla1-D3
Test: as above
Method in brief: as §1

Row | Binder | SPOT peptide array binding signal intensity
27 | YVRRRPRVRLEPLLS | 87
28 | FSRRQSMDIPSKNRN | 279

Target: AgAbp1
Test: as above
Method in brief: as §1

Row | Binder | SPOT peptide array binding signal intensity
29 | FSRRQSMDIPSKNRN | 114

Target: AgBbc1
Test: as above
Method in brief: as §1

Row | Binder | SPOT peptide array binding signal intensity
30 | FSRRQSMDIPSKNRN | 69.8

Target: AgBem1-D1
Test: as above
Method in brief: as §1

Row | Binder | SPOT peptide array binding signal intensity
31 | FSRRQSMDIPSKNRN | 557

Target: AgBzz1-D1
Test: as above
Method in brief: as §1

Row | Binder | SPOT peptide array binding signal intensity
32 | FSRRQSMDIPSKNRN | 33

Target: AgBzz1-D2
Test: as above
Method in brief: as §1

Row | Binder | SPOT peptide array binding signal intensity
33 | FSRRQSMDIPSKNRN | 78.5

Target: AgCyk3
Test: as above
Method in brief: as §1

Row | Binder | SPOT peptide array binding signal intensity
34 | FSRRQSMDIPSKNRN | 3

Target: AgFus1
Test: as above
Method in brief: as §1

Row | Binder | SPOT peptide array binding signal intensity
35 | FSRRQSMDIPSKNRN | 248

Target: AgHof1
Test: as above
Method in brief: as §1

Row | Binder | SPOT peptide array binding signal intensity
36 | FSRRQSMDIPSKNRN | 67.5

Target: AgHse1
Test: as above
Method in brief: as §1

Row | Binder | SPOT peptide array binding signal intensity
37 | FSRRQSMDIPSKNRN | 550

Target: AgLsb1
Test: as above
Method in brief: as §1

Row | Binder | SPOT peptide array binding signal intensity
38 | FSRRQSMDIPSKNRN | 15

Target: AgLsb4
Test: as above
Method in brief: as §1

Row | Binder | SPOT peptide array binding signal intensity
39 | FSRRQSMDIPSKNRN | 24

Target: AgMyo5
Test: as above
Method in brief: as §1

Row | Binder | SPOT peptide array binding signal intensity
40 | FSRRQSMDIPSKNRN | 16

Target: AgNbp2
Test: as above
Method in brief: as §1

Row | Binder | SPOT peptide array binding signal intensity
41 | FSRRQSMDIPSKNRN | 660

Target: AgRvs167
Test: as above
Method in brief: as §1

Row | Binder | SPOT peptide array binding signal intensity
42 | FSRRQSMDIPSKNRN | 4.17

Target: AgSho1
Test: as above
Method in brief: as §1

Row | Binder | SPOT peptide array binding signal intensity
43 | FSRRQSMDIPSKNRN | 115

Target: AgSla1-D1-D2
Test: as above
Method in brief: as §1

Row | Binder | SPOT peptide array binding signal intensity
44 | FSRRQSMDIPSKNRN | 54

Target: AgSla1-D3
Test: as above
Method in brief: as §1

Row | Binder | SPOT peptide array binding signal intensity
45 | FSRRQSMDIPSKNRN | 11

Target: CaAbp1-D1
Test: as above
Method in brief: as §1

Row | Binder | SPOT peptide array binding signal intensity
46 | FSRRQSMDIPSKNRN | 266

Target: CaAbp1-D2
Test: as above
Method in brief: as §1

Row | Binder | SPOT peptide array binding signal intensity
47 | FSRRQSMDIPSKNRN | 313

Target: CaBbc1
Test: as above
Method in brief: as §1

Row | Binder | SPOT peptide array binding signal intensity
48 | FSRRQSMDIPSKNRN | 384

Target: CaBem1-D1
Test: as above
Method in brief: as §1

Row | Binder | SPOT peptide array binding signal intensity
49 | FSRRQSMDIPSKNRN | 686

Target: CaBzz1-D1
Test: as above
Method in brief: as §1

Row | Binder | SPOT peptide array binding signal intensity
50 | FSRRQSMDIPSKNRN | 475

Target: CaBzz1-D2
Test: as above
Method in brief: as §1

Row | Binder | SPOT peptide array binding signal intensity
51 | FSRRQSMDIPSKNRN | 308

Target: CaCyk3
Test: as above
Method in brief: as §1

Row | Binder | SPOT peptide array binding signal intensity
52 | FSRRQSMDIPSKNRN | 25

Target: CaFus1
Test: as above
Method in brief: as §1

Row | Binder | SPOT peptide array binding signal intensity
53 | FSRRQSMDIPSKNRN | 602

Target: CaHof1
Test: as above
Method in brief: as §1

Row | Binder | SPOT peptide array binding signal intensity
54 | FSRRQSMDIPSKNRN | 0.5

Target: CaHse1
Test: as above
Method in brief: as §1

Row | Binder | SPOT peptide array binding signal intensity
55 | FSRRQSMDIPSKNRN | 225

Target: CaLsb1
Test: as above
Method in brief: as §1

Row | Binder | SPOT peptide array binding signal intensity
56 | FSRRQSMDIPSKNRN | 4

Target: CaLsb4
Test: as above
Method in brief: as §1

Row | Binder | SPOT peptide array binding signal intensity
57 | FSRRQSMDIPSKNRN | 412

Target: CaMyo5
Test: as above
Method in brief: as §1

Row | Binder | SPOT peptide array binding signal intensity
58 | FSRRQSMDIPSKNRN | 47.8

Target: CaNbp2
Test: as above
Method in brief: as §1

Row | Binder | SPOT peptide array binding signal intensity
59 | FSRRQSMDIPSKNRN | 1460

Target: CaRvs167
Test: as above
Method in brief: as §1

Row | Binder | SPOT peptide array binding signal intensity
60 | FSRRQSMDIPSKNRN | 96.7

Target: CaRvs167-3
Test: as above
Method in brief: as §1

Row | Binder | SPOT peptide array binding signal intensity
61 | FSRRQSMDIPSKNRN | 1.75

Target: CaSho1
Test: as above
Method in brief: as §1

Row | Binder | SPOT peptide array binding signal intensity
62 | FSRRQSMDIPSKNRN | 691

Target: CaSla1-D1-D2
Test: as above
Method in brief: as §1

Row | Binder | SPOT peptide array binding signal intensity
63 | FSRRQSMDIPSKNRN | 982

Target: CaSla1-D3
Test: as above
Method in brief: as §1

Row | Binder | SPOT peptide array binding signal intensity
64 | FSRRQSMDIPSKNRN | 552

Target: ScAbp1
Test: as above
Method in brief: as §1

Row | Binder | SPOT peptide array binding signal intensity
65 | FSRRQSMDIPSKNRN | 74

Target: ScBbc1
Test: as above
Method in brief: as §1

Row | Binder | SPOT peptide array binding signal intensity
66 | FSRRQSMDIPSKNRN | 34

Target: ScBem1-D1
Test: as above
Method in brief: as §1

Row | Binder | SPOT peptide array binding signal intensity
67 | FSRRQSMDIPSKNRN | 88.5

Target: ScBzz1-D1
Test: as above
Method in brief: as §1

Row | Binder | SPOT peptide array binding signal intensity
68 | FSRRQSMDIPSKNRN | 48

Target: ScBzz1-D2
Test: as above
Method in brief: as §1

Row | Binder | SPOT peptide array binding signal intensity
69 | FSRRQSMDIPSKNRN | 102

Target: ScCyk3
Test: as above
Method in brief: as §1

Row | Binder | SPOT peptide array binding signal intensity
70 | FSRRQSMDIPSKNRN | 8.5

Target: ScFus1
Test: as above
Method in brief: as §1

Row | Binder | SPOT peptide array binding signal intensity
71 | FSRRQSMDIPSKNRN | 405

Target: ScHof1
Test: as above
Method in brief: as §1

Row | Binder | SPOT peptide array binding signal intensity
72 | FSRRQSMDIPSKNRN | 2

Target: ScHse1
Test: as above
Method in brief: as §1

Row | Binder | SPOT peptide array binding signal intensity
73 | FSRRQSMDIPSKNRN | 566

Target: ScLsb1
Test: as above
Method in brief: as §1

Row | Binder | SPOT peptide array binding signal intensity
74 | FSRRQSMDIPSKNRN | 56.8

Target: ScLsb2
Test: as above
Method in brief: as §1

Row | Binder | SPOT peptide array binding signal intensity
75 | FSRRQSMDIPSKNRN | 1

Target: ScLsb3
Test: as above
Method in brief: as §1

Row | Binder | SPOT peptide array binding signal intensity
76 | FSRRQSMDIPSKNRN | 350

Target: ScLsb4
Test: as above
Method in brief: as §1

Row | Binder | SPOT peptide array binding signal intensity
77 | FSRRQSMDIPSKNRN | 126

Target: ScMyo3
Test: as above
Method in brief: as §1

Row | Binder | SPOT peptide array binding signal intensity
78 | FSRRQSMDIPSKNRN | 41.5

Target: ScMyo5
Test: as above
Method in brief: as §1

Row | Binder | SPOT peptide array binding signal intensity
79 | FSRRQSMDIPSKNRN | 13

Target: ScNbp2
Test: as above
Method in brief: as §1

Row | Binder | SPOT peptide array binding signal intensity
80 | FSRRQSMDIPSKNRN | 846

Target: ScPex13
Test: as above
Method in brief: as §1

Row | Binder | SPOT peptide array binding signal intensity
81 | FSRRQSMDIPSKNRN | 586

Target: ScRvs167
Test: as above
Method in brief: as §1

Row | Binder | SPOT peptide array binding signal intensity
82 | FSRRQSMDIPSKNRN | 70.5

Target: ScSho1
Test: as above
Method in brief: as §1

Row | Binder | SPOT peptide array binding signal intensity
83 | FSRRQSMDIPSKNRN | 458

Target: ScSla1-D1-D2
Test: as above
Method in brief: as §1

Row | Binder | SPOT peptide array binding signal intensity
84 | FSRRQSMDIPSKNRN | 1260

Target: ScSla1-D3
Test: as above
Method in brief: as §1

Row | Binder | SPOT peptide array binding signal intensity
85 | FSRRQSMDIPSKNRN | 851

Target: SpAbp1-D1
Test: as above
Method in brief: as §1

Row | Binder | SPOT peptide array binding signal intensity
86 | FSRRQSMDIPSKNRN | 118

Target: SpBbc1
Test: as above
Method in brief: as §1

Row | Binder | SPOT peptide array binding signal intensity
87 | FSRRQSMDIPSKNRN | 17

Target: SpBzz1-D1
Test: as above
Method in brief: as §1

Row | Binder | SPOT peptide array binding signal intensity
88 | FSRRQSMDIPSKNRN | 573
